Experiment [1] can be described thus: qHTS assay to test for compound auto fluorescence at 535 nm (green) in HEK293 cells (AID 720680). (In general: Quantitative high-throughput screening tests each substance at several concentrations.)
A short description of experiment [2]: qHTS assay to test for compound auto fluorescence at 460 nm (blue) in HEK293 cell free culture (AID 720681). In short, it runs like this: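 Test compounds were pinned into cell-free culture medium (DMEM with 10% FBS) and fluorescence was read directly at Ex/Em 405/460 nm. Signals were expressed as fluorescence equivalents of triamterene, with DMSO vehicle as control.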

Experiment [3] is described as follows: qHTS assay to test for compound auto fluorescence at 535 nm (green) in HEK293 cell free culture (AID 720682). In short, it runs like this: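 No cells present: wells hold DMEM supplemented with 10% FBS, into which compound or vehicle is pinned. Green emission is then recorded (485 nm excitation, 535 nm emission) and scaled to fluorescein.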
Experiment [4] can be described thus: qHTS assay to test for compound auto fluorescence at 590 nm (red) in HepG2 cell free culture (AID 720684). In short, it runs like this:
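Readout: intrinsic compound fluorescence at 590 nm emission after 540 nm excitation, scaled to Rose Bengal sodium. Matrix was cell-free MEM with 10% FBS; DMSO vehicle wells served as control.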

Experiment [5] is described as follows: qHTS assay to test for compound auto fluorescence at 460 nm (blue) in HepG2 cell free culture (AID 720685). In outline:
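Cell-free plates of MEM plus 10% FBS received 23 nL compound or DMSO vehicle; blue-channel (405/460 nm) intensity scored against triamterene as reference fluorophore.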

Experiment [6] can be described thus: qHTS assay to test for compound auto fluorescence at 535 nm (green) in HepG2 cell free culture (AID 720686).
Experiment [7] is described as follows: qHTS assay to test for compound auto fluorescence at 460 nm (blue) in HepG2 cells (AID 720687). In outline: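 Cells (2,000/well in MEM with 10% FBS) attached overnight at 37 C, then were exposed to compound or DMSO for 1 hr at 37 C, 5% CO2. Fluorescence read at Ex/Em 405/460 nm, expressed as triamterene-equivalent signal.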
Experiment [8] has as its target Glucocorticoid receptor (Homo sapiens) (UniProt P04150). In words: qHTS assay to identify small molecule agonists of the glucocorticoid receptor (GR) signaling pathway (AID 720691; active = well fitted activation curve with a large enough effect in the signal ratio in the repeat runs, not every such curve was filed as active; the % refers to the signal ratio). The settings on record: GR-bla HeLa, beta-lactamase reporter ratio, 18 h; activation: at 62.4 µM (top of the series). In short, it runs like this: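 HeLa GR-bla reporter line; cells pre-incubated 4 h, compound in DMSO 18 h at 37 C; LiveBLAzer B/G FRET substrate 2 h RT; fluorescence intensity read-out.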

Experiment [9] has the same target. Description: qHTS assay to identify small molecule antagonists of the glucocorticoid receptor (GR) signaling pathway (AID 720692; active = well fitted inhibition curve with a large enough effect in the signal ratio in the repeat runs, not every such curve was filed as active; the % refers to the signal ratio; also: potency is read from the fitted curve at half-maximal effect). In short, it runs like this:
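Read-out: beta-lactamase FRET substrate fluorescence, 2 h at room temperature, in HeLa cells stably carrying a GRE-driven bla reporter. Compounds were co-incubated with 5 nM dexamethasone agonist (final) for 18 h at 37 C.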

The nature of experiment [10]: qHTS assay to identify small molecule antagonists of the glucocorticoid receptor (GR) signaling pathway - cell viability counter screen (AID 720693). Also: nearly all actives have a fitted effect of over 55% in size. Also: potency is read from the fitted curve at half-maximal effect.
Experiment [11] is described as follows: qHTS assay for identifying genotoxic compounds that show differential cytotoxicity against isogenic chicken DT40 cell lines with known DNA damage response pathways - Rad54/Ku70 mutant cell line (AID 743015). Also: nearly all actives have a fitted effect of over 60% in size. Also: potency is read from the fitted curve at half-maximal effect.
Experiment [12] can be described thus: qHTS assay to identify small molecule antagonists of the androgen receptor (AR) signaling pathway - cell viability counter screen (AID 743033; also: nearly all actives have a fitted effect of over 45% in size; also: potency is read from the fitted curve at half-maximal effect).
Experiment [13] deals with Androgen receptor (Homo sapiens) (UniProt P10275). In words: qHTS assay to identify small molecule antagonists of the androgen receptor (AR) signaling pathway (AID 743035; active = well fitted inhibition curve with a large enough effect in the signal ratio in the repeat runs, not every such curve was filed as active; the % refers to the signal ratio; also: potency is read from the fitted curve at half-maximal effect). In outline: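 AR-bla HEK293 reporter cells; 4 h settle at 37C/5% CO2; compound + R1881 agonist, 16 h at 37C; LiveBLAzer B/G FRET substrate 2 h RT; fluorescence intensity read. qHTS format.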
For experiment [14] the target is unchanged. Description: qHTS assay to identify small molecule agonists of the androgen receptor (AR) signaling pathway (AID 743036; active = well fitted activation curve with a large enough effect in the signal ratio in the repeat runs, with a control signal flat, not every such curve was filed as active; the % refers to the signal ratio). In short, it runs like this: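 Quantitative HTS of the Tox21 10K library in HEK293 cells bearing a stably integrated UAS-controlled beta-lactamase reporter. Compound exposure lasted 16 h at 37C. Reporter activity was detected by FRET substrate fluorescence after 2 h at room temperature.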

For experiment [15] the target is unchanged. In words: qHTS assay to identify small molecule agonists of the androgen receptor (AR) signaling pathway using the MDA cell line (AID 743040; also: nearly all actives have a fitted effect of over 20% in size). In outline:
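Agonist activity is measured as luciferase luminescence in human MDA-kb2 cells whose MMTV reporter responds to both AR and GR. Compounds in DMSO incubate 16 h at 37C, 0% CO2, and ONE-Glo is read after 30 min.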

A short description of experiment [16]: qHTS assay to identify small molecule antagonists of the androgen receptor (AR) signaling pathway using the MDA cell line - cell viability counter screen (AID 743041; also: nearly all actives have a fitted effect of over 45% in size). In short, it runs like this:
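qHTS viability read-out; MDA-kb2 AR-luc; R1881-stimulated; 16 h exposure at 37C, 0% CO2; CellTiter-Fluor, 30 min; fluorescence intensity.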

Experiment [17] addresses Androgen receptor (Homo sapiens) (UniProt P10275). In words: qHTS assay to identify small molecule antagonists of the androgen receptor (AR) signaling pathway using the MDA cell line (AID 743042; also: nearly all actives have a fitted effect of over 55% in size). In outline:
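MDA-kb2 cells (human breast carcinoma, stably carrying an MMTV-luciferase reporter responsive to AR and GR) were plated at 3,000 cells/well and preincubated 5 hr at 37C, then given compound plus R1881 agonist for 16 h. ONE-Glo luminescence was read.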

Experiment [18] is described as follows: qHTS assay for identifying genotoxic compounds that show differential cytotoxicity against isogenic chicken DT40 cell lines with known DNA damage response pathways - Rev3 mutant cell line (AID 743014). Also: nearly all actives have a fitted effect of over 55% in size. Also: potency is read from the fitted curve at half-maximal effect.
Experiment [19] is described as follows: qHTS assay to test for compound auto fluorescence at 590 nm (red) in HEK293 cell free culture (AID 720683). In short, it runs like this:
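Tox21 10K library compounds were pinned into cell-free DMEM with 10% FBS and fluorescence was read at excitation 540 nm. Activity is expressed as Rose Bengal sodium equivalency.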

A short description of experiment [20]: qHTS assay for identifying genotoxic compounds that show differential cytotoxicity against isogenic chicken DT40 cell lines with known DNA damage response pathways - wild type cell line (AID 743012). Also: nearly all actives have a fitted effect of over 60% in size. Also: potency is read from the fitted curve at half-maximal effect. In short, it runs like this:
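CellTiter-Glo luminescence readout of viability in wild type DT40 cells after 40 h compound exposure at 37 C/5% CO2; 300 cells/well; reagent incubated 30 min at room temperature before reading.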

Records with an inconclusive call do not appear. Activity calls are given as the source filed them. Unless noted, calls follow the shape of the dose curve; as a rule, active = well fitted curve in the direction sought with a large enough effect in the repeat runs; inconclusive = weak or mixed curves; inactive = no such curve, though single readings can be large; an effect the other way counts as inactive or inconclusive.

Sequence of Androgen receptor (Homo sapiens) (P10275 whole entry, looked up): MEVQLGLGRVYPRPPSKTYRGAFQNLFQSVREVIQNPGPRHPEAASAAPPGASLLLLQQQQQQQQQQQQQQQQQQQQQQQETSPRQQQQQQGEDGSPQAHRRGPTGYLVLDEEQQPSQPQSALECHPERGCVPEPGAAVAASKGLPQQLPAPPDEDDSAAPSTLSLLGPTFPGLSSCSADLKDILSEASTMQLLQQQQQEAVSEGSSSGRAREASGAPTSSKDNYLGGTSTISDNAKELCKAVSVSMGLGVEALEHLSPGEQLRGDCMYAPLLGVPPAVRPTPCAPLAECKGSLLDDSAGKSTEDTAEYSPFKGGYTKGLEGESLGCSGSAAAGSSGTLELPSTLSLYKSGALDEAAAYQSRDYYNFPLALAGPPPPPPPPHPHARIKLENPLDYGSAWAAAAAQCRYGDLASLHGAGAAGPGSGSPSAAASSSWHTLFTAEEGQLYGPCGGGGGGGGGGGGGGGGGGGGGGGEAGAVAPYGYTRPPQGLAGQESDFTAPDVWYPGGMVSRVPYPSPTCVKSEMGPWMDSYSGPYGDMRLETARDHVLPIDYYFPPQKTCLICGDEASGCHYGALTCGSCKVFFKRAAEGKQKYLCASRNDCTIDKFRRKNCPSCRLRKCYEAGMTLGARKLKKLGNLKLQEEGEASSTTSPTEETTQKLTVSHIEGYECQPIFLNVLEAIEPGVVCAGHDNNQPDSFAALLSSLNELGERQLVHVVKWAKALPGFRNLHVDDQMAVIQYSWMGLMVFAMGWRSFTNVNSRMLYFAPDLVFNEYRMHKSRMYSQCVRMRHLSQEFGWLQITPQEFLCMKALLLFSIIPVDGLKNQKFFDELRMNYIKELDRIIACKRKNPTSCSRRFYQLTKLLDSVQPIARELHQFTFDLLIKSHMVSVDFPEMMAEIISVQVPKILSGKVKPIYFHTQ
Sequence of Glucocorticoid receptor (Homo sapiens) (P04150 whole entry, looked up): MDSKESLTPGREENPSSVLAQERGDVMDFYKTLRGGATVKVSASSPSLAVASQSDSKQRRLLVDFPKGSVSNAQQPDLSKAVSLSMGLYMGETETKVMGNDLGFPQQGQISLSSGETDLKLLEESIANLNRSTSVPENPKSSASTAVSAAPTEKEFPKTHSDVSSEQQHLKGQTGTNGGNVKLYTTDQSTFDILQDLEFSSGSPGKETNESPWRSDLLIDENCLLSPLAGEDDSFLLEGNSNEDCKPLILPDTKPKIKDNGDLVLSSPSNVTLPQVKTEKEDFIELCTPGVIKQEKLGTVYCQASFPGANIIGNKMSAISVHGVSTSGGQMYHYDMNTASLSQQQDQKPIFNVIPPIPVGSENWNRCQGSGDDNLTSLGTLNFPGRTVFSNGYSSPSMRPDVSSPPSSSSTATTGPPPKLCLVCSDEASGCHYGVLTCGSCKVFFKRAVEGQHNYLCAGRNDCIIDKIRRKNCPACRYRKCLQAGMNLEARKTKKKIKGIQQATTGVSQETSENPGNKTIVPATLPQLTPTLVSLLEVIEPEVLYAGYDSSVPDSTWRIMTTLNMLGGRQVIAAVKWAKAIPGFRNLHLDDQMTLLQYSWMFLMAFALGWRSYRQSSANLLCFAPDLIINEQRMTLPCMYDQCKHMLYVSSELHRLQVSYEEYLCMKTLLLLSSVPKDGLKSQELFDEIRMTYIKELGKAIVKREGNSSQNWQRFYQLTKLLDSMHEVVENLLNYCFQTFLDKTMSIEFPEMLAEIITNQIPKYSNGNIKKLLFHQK

On to `N[C@@H](Cc1cnc[nH]1)C(=O)O`, for which the molecule was called inactive in experiment [1], in experiment [3] and in experiment [4]. Besides, the Potency entry in experiment [2], in [5], in [6], in experiment [7], in experiment [8] and in experiment [9] was “inactive” in each case. Moreover, the Potency result in experiment [10], in [11], in [12], in experiment [13], in experiment [14] and in experiment [15] was “inactive” each time. The Potency result in experiment [16] and in [17] was “inactive” each time.
For `CCc1cn([C@H]2C[C@H](O)[C@@H](CO)O2)c(=O)[nH]c1=O`, the result in experiment [1], in experiment [3] and in experiment [4] was inactive. The Potency entry in experiment [2], in [5], in experiment [6], in [7], in [8] and in experiment [9] was “inactive” in each case. Also, the Potency result in experiment [10], in [18], in experiment [11], in experiment [12] and in [16] was “inactive” in each case.
Turning to `CC(C)(C)C(=O)OCC(=O)[C@H]1CC[C@H]2[C@@H]3CCC4=CC(=O)CC[C@]4(C)[C@H]3CC[C@]12C`, the result in experiment [1], in experiment [3] and in [19] was inactive. Moreover, the Potency entry in [2], in [5], in [6], in experiment [7], in experiment [10] and in experiment [20] was “inactive” in each case. Besides, the Potency result in [18], in [11], in experiment [12] and in experiment [16] was “inactive” throughout.
In the case of `NC(=O)c1cc[n+](CC2=C(C(=O)O)N3C(=O)[C@@H](NC(=O)C(c4ccccc4)S(=O)(=O)[O-])[C@H]3SC2)cc1` (some centres undefined), the molecule was classed as inactive in [1], in experiment [3] and in experiment [19]. The Potency entry in [2], in experiment [5], in [6], in experiment [7], in [10] and in [20] was “inactive” each time. In addition, the Potency entry in experiment [18], in experiment [13], in [15], in experiment [16] and in experiment [17] was “inactive” in each case.
On to `CSCC[C@H](NC(=O)[C@H](Cc1ccc(OS(=O)(=O)O)cc1)NC(=O)[C@@H](N)CC(=O)O)C(=O)NCC(=O)N[C@@H](Cc1c[nH]c2ccccc12)C(=O)N[C@@H](CCSC)C(=O)N[C@@H](CC(=O)O)C(=O)N[C@@H](Cc1ccccc1)C(N)=O`, for which the outcome in experiment [1], in experiment [3] and in [19] was inactive. Besides, the Potency result in experiment [2], in experiment [5], in [6], in [10], in experiment [20] and in experiment [18] was “inactive” each time. The Potency result in experiment [12] and in [16] was “inactive” in each case.
For `C[N+](C)(C)CCOP(=O)(O)OP(=O)([O-])OC[C@H]1O[C@@H](n2ccc(N)nc2=O)[C@H](O)[C@@H]1O`, the molecule was classed as inactive in experiment [1], in experiment [3] and in [4]. Also, the Potency result in experiment [2], in [5], in experiment [6], in experiment [7], in experiment [8] and in experiment [9] was “inactive” each time. Besides, the Potency result in [10], in experiment [20], in experiment [18], in experiment [12], in [13] and in experiment [14] was “inactive” throughout. Further, the Potency entry in experiment [16] and in experiment [17] was “inactive” in each case.
On to `C[C@H]1O[C@@H](O[C@H]2CC[C@@]3(C)[C@H](CC[C@@H]4[C@@H]3C[C@@H](O)[C@]3(C)[C@@H](C5=CC(=O)OC5)CC[C@]43O)C2)C[C@H](O)[C@@H]1O[C@H]1C[C@H](O)[C@H](O[C@H]2C[C@H](O)[C@H](O[C@@H]3O[C@H](CO)[C@@H](O)[C@H](O)[C@H]3O)[C@@H](C)O2)[C@@H](C)O1`, for which the molecule was called inactive in experiment [1], in experiment [3] and in [4]. Moreover, the Potency entry in experiment [2], in [6], in experiment [8] and in experiment [16] was “inactive” throughout. For the same molecule, the Potency in experiment [10] was 1340 nM (active); in experiment [20] it was 1330 nM (active); in experiment [11], 1500 nM (active); in experiment [12] it was 268 nM (active); in experiment [13], 1200 nM (active).
For the molecule `CCCCC/C=C\C=C\C(=O)OCC`, the molecule was called inactive in experiment [1], in [3] and in experiment [4]. Besides, the Potency result in experiment [2], in experiment [5], in [6] and in experiment [8] was “inactive” each time. The Potency in experiment [9] is 45500 nM (active); in experiment [20], 12700 nM (active); in experiment [18], 16000 nM (active); in experiment [11] it was 12700 nM (active).

These data come from PubChem BioAssay (Tox21).
